Records with an inconclusive call do not appear. Active and inactive are the calls of the source. Unless noted, calls follow the shape of the dose curve; as a rule, active = well fitted curve in the direction sought with a large enough effect; inconclusive = small, poorly fitted or top-dose-only effect, or another doubt; inactive = no such curve, though single readings can be large; an effect the other way counts as inactive or inconclusive.
What was measured:
[1] = AP1 Signaling Pathway (AID 357; active = well fitted curve in either direction with a large enough effect, not every such curve was filed as active;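 also: ME-180 reporter cells stimulated with EGF at its EC50 level; % is scaled to controls: 0 for no effect and ±100 for the full control effect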); conditions: ME-180 AP-1-bla reporter, EGF-induced, beta-lactamase ratio, 5 h; at 17.2 µM (top of the series) unless noted
Outline: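 Read-out was the 460nm/530nm emission ratio (excitation 405nm) after CCF4 loading for 2.5 hours at room temperature. Cells carried an AP-1-driven beta-lactamase reporter, were stimulated with EC50 EGF plus compound for 5 hours, and AC50 values came from titrations.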

[2] = NFAT Signaling Pathway (AID 444; active = well fitted curve in either direction with a large enough effect, not every such curve was filed as active;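 also: carbachol stimulus at about its EC50 of 1 µM final; % is scaled to controls: 0 for no effect and ±100 for the full control effect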); conditions: Jurkat NFAT-bla M1, carbachol, beta-lactamase ratio, 5 h; at 17.2 µM (top of the series) unless noted
Outline: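 Read-out: CCF4 FRET ratio (460 nm/530 nm) after 1 h RT dye loading, used for %activity and AC50 from titration series. Cells: Jurkat NFAT-β-lactamase/M1 line, treated with compound plus 1 uM carbachol for 5 h, 37 °C.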

[3] = Stat Signaling Pathway (AID 446; active = well fitted curve in either direction with a large enough effect, not every such curve was filed as active;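 also: ME-180 cervical cancer cells given 40 pM IL-6 alongside compound; SIE-controlled beta-lactamase reporter measured as 460/530 nm FRET emission ratio; % is scaled to controls: 0 for no effect and ±100 for the full control effect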)
Outline: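 Reporter line: ME-180 cervical carcinoma, SIE-beta-lactamase. Treatment: compound with 40 pM IL-6, 5 hrs, 37 C, in low-serum OPTI-MEM with 10 mM HEPES pH 7.3. Detection: 460/530 nm fluorescence.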

[4] = biological target: Glucocorticoid receptor (Homo sapiens) (UniProt P04150); test: GR-GFP Redistribution (AID 450;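 active = compounds whose dose series gives a full or clear partial fitted curve of increased nuclear translocation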; also: potency is read from the fitted curve at half-maximal effect); conditions: U2OS GR-GFP nuclear translocation, laser cytometry, 2 h
[5] = biological target: Glucocorticoid receptor (Homo sapiens) (UniProt P04150); test: GR-EFC Redistribution (AID 451; calls by dose curve; also: potency is read from the fitted curve at half-maximal effect); conditions: CHO-K1 GR-EFC translocation, beta-gal luminescence, 2 h
Outline: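 Translocation of GR-ED fusion to nuclear EA restores b-gal, read by luminescence after 1 h room-temperature detection. Engineered CHO-K1 biosensor cells, 1,000/well, exposed 2 h at 37 C to titrations up to 46 uM final.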

[6] = biological target: Mitogen-activated protein kinase 10 (Mus musculus) (UniProt Q61831); test: JNK3 AlphaScreen Assay (AID 530; active = well fitted curve in either direction with a large enough effect, not every such curve was filed as active;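 also: kinase came from lysate of stimulated human HepG2 cells; signal reports phosphorylation of biotinylated GST-cJun 1-79 at Ser73 with 10 µM ATP; % is scaled to controls: 0 for no effect and ±100 for the full control effect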)
Outline: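 Room-temperature AlphaScreen kinase assay; pre-activated HepG2 lysate as JNK3 source, biotin-GST-cJun(1-79) substrate, 10 uM ATP, compound 15 min preincubation.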

[7] = biological target: 3',5'-cyclic-AMP phosphodiesterase 4B (Homo sapiens) (UniProt Q07343); test: qHTS Assay for Inhibitors of PDE-IV (AID 607; active = well fitted activation curve with a large enough effect in the main read-out, with a control signal flat, not every such curve was filed as active; also: % of control where 0% means no effect)
Outline: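 Cell-based read-out of cAMP via a modified cyclic nucleotide-gated channel and membrane potential dye (535/590 nm) in HEK293 cells expressing PDE4 endogenously. Compounds tested up to 22.9 uM final; 100 uM RO 20-1724 reference.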

[8] = biological target: ATP-dependent 6-phosphofructokinase (Trypanosoma brucei brucei) (UniProt O15648); test: qHTS Assay to Find Inhibitors of T. brucei phosphofructokinase: hit validation (AID 492961)
Outline: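 ADP-Glo luminescence read-out of ADP formed by 1.25 nM PFK from 0.1 mM ATP and 0.5 mM F6P (TEA pH 8.0, 45 min, RT). Compounds titrated; activity normalized to no-enzyme and full-enzyme controls.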

[9] = biological target: Ubiquitin carboxyl-terminal hydrolase 1 (Homo sapiens) (UniProt O94782); test: Inhibitors of USP1/UAF1: Pilot qHTS (AID 504865);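 also: rhodamine fluorescence freed from ubiquitin-rhodamine substrate followed over time; top concentration of the series differs between compounds; % is scaled to controls: 0 for no effect and ±100 for the full control effect; nearly all actives have a fitted effect of over 35% in size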
Outline: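 In 50mM HEPES pH 7.8 containing 0.5mM EDTA, 1mM TCEP, 0.1 mg/ml BSA and 0.01% Tween-20, 1nM USP1/UAF1 is exposed to compound for 15 min, then Ub-Rho (150nM final) is added and fluorescence is read over time.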

[10] = biological target: Luciferin 4-monooxygenase (Photinus pyralis) (UniProt P08659); test: Biochemical firefly luciferase enzyme assay for NPC (AID 624030);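 also: purified P. pyralis luciferase at 10 nM with luciferin and ATP substrate; 0% = DMSO and -100% = full luciferase inhibition by PTC124 control; nearly all actives have a fitted effect of over 70% in size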
Outline: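 Direct inhibition of firefly luciferase enzyme (10 nM final, 50 mM Tris Acetate) assessed by luminescence within 5 minutes. Percent activity scaled between DMSO and PTC124 positive control, with concentration-effect curves classified by fit quality and response.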

[11] = S16 Schwann cell viability assay (CellTiter-Glo assay) (AID 624031);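 also: cellular ATP luminescence as a viability measure; plate controls were DMSO-treated cells for no effect and cell-free wells for full effect; nearly all actives have a fitted effect of over 70% in size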
Outline: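 Native S16 rat Schwann cells, 500-750 cells/well in DMEM with 10% FBS, dosed with compound after overnight culture and incubated 24h at 37 degree Celsius/5% CO2. Viability by CellTiter-Glo luminescence; % activity normalized to no-cell wells and DMSO-treated cells.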

[12] = S16 Schwann cell PMP22 intronic element firefly luciferase assay (AID 624032);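 also: plate controls were DMSO for no effect and PTC124 positive control mean for full effect; nearly all actives have a fitted effect of over 30% in size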
Outline: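 Luciferase reporter of PMP22 intronic-element expression in stably transfected S16 rat Schwann cells, read by ONE-Glo luminescence after 24 h compound exposure at 37 C. Activity scaled between DMSO (0%) and positive-control PTC124; concentration-effect curves quality-classified.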

[13] = S16 Schwann cell PMP22 intronic element beta-lactamase assay (AID 624044; calls by dose curve;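 also: 0% = DMSO and -100% = potassium clavulanate positive control; nearly all actives have a fitted effect of over 15% in size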); conditions: S16 rat Schwann cells, PMP22 element beta-lactamase FRET, 24 h; ratio activity, negative = inhibition: at 38.3 µM (top of the series)
Outline: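 Rat S16 Schwann cells with beta-Lac driven by a PMP22 intronic element, compound-treated 24 h at 37 °C. LiveBLAzer FRET B/G read: 460 nm normalized to potassium clavulanate vs DMSO; 535 nm FRET as viability; concentration-effect curves classified.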

[14] = qHTS profiling for inhibitors of Plasmodium falciparum proliferation (AID 504749); also: nearly all actives have a fitted effect of over 60% in size; also: potency is read from the fitted curve at half-maximal effect;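 as to activity, negative = inhibition: 0% = DMSO vehicle and full inhibition = artemisinin control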; conditions: P. falciparum in erythrocytes, SYBR Green DNA, 72 h, at 12.8 µM (top of the series)
Outline: (§1)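 Three-day growth assay of blood-stage parasites in erythrocytes (0.3% parasitemia, 2.5% hematocrit) at 37 C, 5% CO2, quantified by SYBR Green DNA staining after overnight detergent lysis.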

[15] = tested on: 3D7; test: as above; conditions: P. falciparum in erythrocytes, SYBR Green DNA, 72 h; series mostly up to 28.7 µM
Outline: as §1

[16] = tested on: AA1029; test: as above; conditions: P. falciparum in erythrocytes, SYBR Green DNA, 72 h; series mostly up to 28.7 µM
Outline: as §1

[17] = tested on: AS120; test: as above; conditions: P. falciparum in erythrocytes, SYBR Green DNA, 72 h; series mostly up to 28.7 µM
Outline: as §1

[18] = tested on: ATS189; test: as above; conditions: P. falciparum in erythrocytes, SYBR Green DNA, 72 h; series mostly up to 28.7 µM
Outline: as §1

[19] = tested on: C2A; test: as above; conditions: P. falciparum in erythrocytes, SYBR Green DNA, 72 h; series mostly up to 28.7 µM
Outline: as §1

[20] = tested on: CP185; test: as above; conditions: P. falciparum in erythrocytes, SYBR Green DNA, 72 h; series mostly up to 28.7 µM
Outline: as §1

[21] = tested on: CP191; test: as above; conditions: P. falciparum in erythrocytes, SYBR Green DNA, 72 h; series mostly up to 28.7 µM
Outline: as §1

[22] = tested on: CP194; test: as above; conditions: P. falciparum in erythrocytes, SYBR Green DNA, 72 h; series mostly up to 28.7 µM
Outline: as §1

[23] = tested on: CP201; test: as above; conditions: P. falciparum in erythrocytes, SYBR Green DNA, 72 h; series mostly up to 28.7 µM
Outline: as §1

[24] = tested on: CP203; test: as above; conditions: P. falciparum in erythrocytes, SYBR Green DNA, 72 h; series mostly up to 28.7 µM
Outline: as §1

[25] = tested on: CP211; test: as above; conditions: P. falciparum in erythrocytes, SYBR Green DNA, 72 h; series mostly up to 28.7 µM
Outline: as §1

[26] = tested on: CP215; test: as above; conditions: P. falciparum in erythrocytes, SYBR Green DNA, 72 h; series mostly up to 28.7 µM
Outline: as §1

[27] = tested on: CP217; test: as above; conditions: P. falciparum in erythrocytes, SYBR Green DNA, 72 h; series mostly up to 28.7 µM
Outline: as §1

[28] = tested on: CP238; test: as above; conditions: P. falciparum in erythrocytes, SYBR Green DNA, 72 h; series mostly up to 28.7 µM
Outline: as §1

[29] = tested on: CP247; test: as above; conditions: P. falciparum in erythrocytes, SYBR Green DNA, 72 h; series mostly up to 28.7 µM
Outline: as §1

[30] = tested on: CP250; test: as above; conditions: P. falciparum in erythrocytes, SYBR Green DNA, 72 h; series mostly up to 28.7 µM
Outline: as §1

[31] = tested on: CP252; test: as above; conditions: P. falciparum in erythrocytes, SYBR Green DNA, 72 h; series mostly up to 28.7 µM
Outline: as §1

[32] = tested on: CP256; test: as above; conditions: P. falciparum in erythrocytes, SYBR Green DNA, 72 h; series mostly up to 28.7 µM
Outline: as §1

[33] = tested on: CP262; test: as above; conditions: P. falciparum in erythrocytes, SYBR Green DNA, 72 h; series mostly up to 28.7 µM
Outline: as §1

[34] = tested on: CP265; test: as above; conditions: P. falciparum in erythrocytes, SYBR Green DNA, 72 h; series mostly up to 28.7 µM
Outline: as §1

[35] = tested on: CP266; test: as above; conditions: P. falciparum in erythrocytes, SYBR Green DNA, 72 h; series mostly up to 28.7 µM
Outline: as §1

[36] = tested on: CP268; test: as above; conditions: P. falciparum in erythrocytes, SYBR Green DNA, 72 h; series mostly up to 28.7 µM
Outline: as §1

[37] = tested on: CP269; test: as above; conditions: P. falciparum in erythrocytes, SYBR Green DNA, 72 h; series mostly up to 28.7 µM
Outline: as §1

[38] = tested on: CP297; test: as above; conditions: P. falciparum in erythrocytes, SYBR Green DNA, 72 h; series mostly up to 28.7 µM
Outline: as §1

[39] = tested on: CP305; test: as above; conditions: P. falciparum in erythrocytes, SYBR Green DNA, 72 h; series mostly up to 28.7 µM
Outline: as §1

[40] = tested on: CP315; test: as above; conditions: P. falciparum in erythrocytes, SYBR Green DNA, 72 h; series mostly up to 28.7 µM
Outline: as §1

[41] = tested on: CP325; test: as above; conditions: P. falciparum in erythrocytes, SYBR Green DNA, 72 h; series mostly up to 28.7 µM
Outline: as §1

[42] = tested on: CP329; test: as above; conditions: P. falciparum in erythrocytes, SYBR Green DNA, 72 h; series mostly up to 28.7 µM
Outline: as §1

[43] = tested on: DIV17; test: as above; conditions: P. falciparum in erythrocytes, SYBR Green DNA, 72 h; series mostly up to 28.7 µM
Outline: as §1

[44] = tested on: DIV30; test: as above; conditions: P. falciparum in erythrocytes, SYBR Green DNA, 72 h; series mostly up to 28.7 µM
Outline: as §1

[45] = tested on: Dd2; test: as above; conditions: P. falciparum in erythrocytes, SYBR Green DNA, 72 h; series mostly up to 28.7 µM
Outline: as §1

[46] = tested on: ECU; test: as above; conditions: P. falciparum in erythrocytes, SYBR Green DNA, 72 h; series mostly up to 28.7 µM
Outline: as §1

[47] = tested on: FAB9; test: as above; conditions: P. falciparum in erythrocytes, SYBR Green DNA, 72 h; series mostly up to 28.7 µM
Outline: as §1

[48] = tested on: JCK; test: as above; conditions: P. falciparum in erythrocytes, SYBR Green DNA, 72 h; series mostly up to 28.7 µM
Outline: as §1

[49] = tested on: N140; test: as above; conditions: P. falciparum in erythrocytes, SYBR Green DNA, 72 h; series mostly up to 28.7 µM
Outline: as §1

[50] = tested on: P94_40; test: as above; conditions: P. falciparum in erythrocytes, SYBR Green DNA, 72 h; series mostly up to 28.7 µM
Outline: as §1

[51] = tested on: PC15; test: as above; conditions: P. falciparum in erythrocytes, SYBR Green DNA, 72 h; series mostly up to 28.7 µM
Outline: as §1

[52] = tested on: PC26; test: as above; conditions: P. falciparum in erythrocytes, SYBR Green DNA, 72 h; series mostly up to 28.7 µM
Outline: as §1

[53] = tested on: PC49; test: as above; conditions: P. falciparum in erythrocytes, SYBR Green DNA, 72 h; series mostly up to 28.7 µM
Outline: as §1

[54] = tested on: SC27B; test: as above; conditions: P. falciparum in erythrocytes, SYBR Green DNA, 72 h; series mostly up to 28.7 µM
Outline: as §1

[55] = tested on: TAB113; test: as above; conditions: P. falciparum in erythrocytes, SYBR Green DNA, 72 h; series mostly up to 28.7 µM
Outline: as §1

Glucocorticoid receptor (Homo sapiens), sequence (P04150 whole entry, looked up, the tested form may be a part): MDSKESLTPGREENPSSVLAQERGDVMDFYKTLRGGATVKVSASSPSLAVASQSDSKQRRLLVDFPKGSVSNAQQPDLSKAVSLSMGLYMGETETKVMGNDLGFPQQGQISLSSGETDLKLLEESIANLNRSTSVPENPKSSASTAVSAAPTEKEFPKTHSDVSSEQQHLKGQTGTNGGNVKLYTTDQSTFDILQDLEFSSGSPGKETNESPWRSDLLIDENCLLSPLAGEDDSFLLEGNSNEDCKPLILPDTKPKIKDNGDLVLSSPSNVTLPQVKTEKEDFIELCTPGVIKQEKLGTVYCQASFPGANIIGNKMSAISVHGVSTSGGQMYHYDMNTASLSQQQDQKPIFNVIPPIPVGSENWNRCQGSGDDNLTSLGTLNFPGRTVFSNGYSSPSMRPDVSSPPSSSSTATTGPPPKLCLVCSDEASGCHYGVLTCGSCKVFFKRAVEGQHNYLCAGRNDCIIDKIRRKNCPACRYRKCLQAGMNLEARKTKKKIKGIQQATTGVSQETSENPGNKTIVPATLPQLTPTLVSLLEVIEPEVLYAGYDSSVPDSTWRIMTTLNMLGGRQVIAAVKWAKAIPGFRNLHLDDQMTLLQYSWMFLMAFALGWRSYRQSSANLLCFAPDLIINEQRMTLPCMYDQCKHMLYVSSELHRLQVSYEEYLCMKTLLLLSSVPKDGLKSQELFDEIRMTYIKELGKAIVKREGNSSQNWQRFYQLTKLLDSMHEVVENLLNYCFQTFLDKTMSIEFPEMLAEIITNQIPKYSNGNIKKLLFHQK
3',5'-cyclic-AMP phosphodiesterase 4B (Homo sapiens), sequence (Q07343 whole entry, looked up): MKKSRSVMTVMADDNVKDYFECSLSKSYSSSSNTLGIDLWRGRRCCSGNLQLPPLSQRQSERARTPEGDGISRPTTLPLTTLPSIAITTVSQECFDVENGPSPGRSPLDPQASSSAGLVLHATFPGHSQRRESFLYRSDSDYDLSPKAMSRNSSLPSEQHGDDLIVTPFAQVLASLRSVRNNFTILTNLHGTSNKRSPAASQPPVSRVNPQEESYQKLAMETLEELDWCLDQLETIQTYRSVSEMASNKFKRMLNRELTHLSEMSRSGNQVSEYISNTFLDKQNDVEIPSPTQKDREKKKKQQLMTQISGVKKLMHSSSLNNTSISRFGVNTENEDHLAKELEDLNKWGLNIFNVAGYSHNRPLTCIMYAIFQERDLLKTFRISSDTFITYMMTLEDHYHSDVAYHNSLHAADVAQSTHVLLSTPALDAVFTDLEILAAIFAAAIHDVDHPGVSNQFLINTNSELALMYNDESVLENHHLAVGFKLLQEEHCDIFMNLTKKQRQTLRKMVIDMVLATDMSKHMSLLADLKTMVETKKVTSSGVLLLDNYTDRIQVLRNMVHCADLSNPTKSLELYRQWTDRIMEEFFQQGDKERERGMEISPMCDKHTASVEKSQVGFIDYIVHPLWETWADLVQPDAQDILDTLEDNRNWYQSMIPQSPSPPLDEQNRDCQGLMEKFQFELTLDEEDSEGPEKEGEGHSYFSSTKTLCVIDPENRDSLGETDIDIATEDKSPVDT
Luciferin 4-monooxygenase (Photinus pyralis), sequence (P08659 whole entry, looked up): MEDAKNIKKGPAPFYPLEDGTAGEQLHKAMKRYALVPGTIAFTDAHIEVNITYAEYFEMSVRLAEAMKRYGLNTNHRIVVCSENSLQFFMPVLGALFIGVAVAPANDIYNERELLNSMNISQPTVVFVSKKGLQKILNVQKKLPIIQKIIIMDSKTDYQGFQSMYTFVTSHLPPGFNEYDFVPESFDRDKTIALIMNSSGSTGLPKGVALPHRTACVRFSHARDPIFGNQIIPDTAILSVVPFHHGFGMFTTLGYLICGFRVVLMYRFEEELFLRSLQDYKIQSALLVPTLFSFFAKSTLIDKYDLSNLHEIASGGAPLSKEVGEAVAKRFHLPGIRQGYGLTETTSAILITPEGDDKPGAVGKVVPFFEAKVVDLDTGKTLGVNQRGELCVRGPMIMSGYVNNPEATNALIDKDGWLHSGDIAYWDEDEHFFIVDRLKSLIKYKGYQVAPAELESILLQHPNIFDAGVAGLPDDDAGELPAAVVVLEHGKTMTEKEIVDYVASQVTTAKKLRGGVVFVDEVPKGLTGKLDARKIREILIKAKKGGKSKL
Ubiquitin carboxyl-terminal hydrolase 1 (Homo sapiens), sequence (O94782 whole entry, looked up): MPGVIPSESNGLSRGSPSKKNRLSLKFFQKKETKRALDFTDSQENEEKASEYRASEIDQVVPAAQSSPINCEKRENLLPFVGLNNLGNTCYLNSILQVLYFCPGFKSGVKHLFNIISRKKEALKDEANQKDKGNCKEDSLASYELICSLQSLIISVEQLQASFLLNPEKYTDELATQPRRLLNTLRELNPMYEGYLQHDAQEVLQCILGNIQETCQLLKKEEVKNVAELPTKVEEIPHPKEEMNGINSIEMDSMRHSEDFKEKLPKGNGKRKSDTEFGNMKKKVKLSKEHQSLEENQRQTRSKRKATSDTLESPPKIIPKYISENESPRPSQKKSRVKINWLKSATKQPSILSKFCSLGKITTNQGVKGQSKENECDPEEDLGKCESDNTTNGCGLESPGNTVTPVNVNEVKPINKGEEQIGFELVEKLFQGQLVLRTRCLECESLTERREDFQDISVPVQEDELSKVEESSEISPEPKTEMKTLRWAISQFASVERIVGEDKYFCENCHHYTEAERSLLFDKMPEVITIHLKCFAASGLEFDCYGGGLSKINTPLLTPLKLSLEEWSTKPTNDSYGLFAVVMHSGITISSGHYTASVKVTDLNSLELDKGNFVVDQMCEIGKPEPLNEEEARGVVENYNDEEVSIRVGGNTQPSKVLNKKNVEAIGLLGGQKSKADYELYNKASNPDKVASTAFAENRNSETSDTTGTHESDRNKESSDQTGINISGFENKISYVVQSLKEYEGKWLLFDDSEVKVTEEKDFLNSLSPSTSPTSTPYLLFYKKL
ATP-dependent 6-phosphofructokinase (Trypanosoma brucei brucei), sequence (O15648 whole entry, looked up): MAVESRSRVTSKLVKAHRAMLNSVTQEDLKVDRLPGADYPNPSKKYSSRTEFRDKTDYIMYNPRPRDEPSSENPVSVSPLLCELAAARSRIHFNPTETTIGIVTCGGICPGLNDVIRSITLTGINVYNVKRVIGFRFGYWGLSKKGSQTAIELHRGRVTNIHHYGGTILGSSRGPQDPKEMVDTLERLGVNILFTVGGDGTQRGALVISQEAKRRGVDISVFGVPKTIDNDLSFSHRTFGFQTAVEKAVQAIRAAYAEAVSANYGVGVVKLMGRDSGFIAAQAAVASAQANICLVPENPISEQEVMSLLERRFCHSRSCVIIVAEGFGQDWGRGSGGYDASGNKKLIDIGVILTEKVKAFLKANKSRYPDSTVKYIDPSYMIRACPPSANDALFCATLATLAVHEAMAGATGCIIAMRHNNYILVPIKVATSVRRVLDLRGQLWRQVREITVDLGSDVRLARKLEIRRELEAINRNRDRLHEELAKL

CN(C)[C@H]1C(=O)C(C(N)=O)=C(O)[C@]2(O)C(=O)C3=C(O)c4c(O)cccc4[C@@](C)(O)[C@H]3C[C@@H]12
active: Potency [45] 1.78 µM
inactive: activity change, negative = inhibition [1] 11.4% | activity change, negative = inhibition [2] -2.46% | outcome [3] | Potency [4] > 20.6 µM | Potency [5] > 20.6 µM | outcome [6] | outcome [7] | outcome [8] | Potency [9] | Potency [10] | Potency [11] | Potency [12] | Potency [13] | activity, negative = inhibition ([14]; parasite line A) -27.8% | activity, negative = inhibition ([14]; parasite line B) -27.1% | Potency [15] | Potency [16] | Potency [17] | Potency [18] | Potency [19] | Potency [20] | Potency [21] | Potency [22] | Potency [23] | Potency [24] | Potency [25] | Potency [26] | Potency [27] | Potency [28] | Potency [29] | Potency [30] | Potency [31] | Potency [32] | Potency [33] | Potency [34] | Potency [35] | Potency [36] | Potency [37] | Potency [38] | Potency [39] | Potency [40] | Potency [41] | Potency [42] | Potency [43] | Potency [44] | Potency [46] | Potency [47] | Potency [48] | Potency [49] | Potency [50] | Potency [51] | Potency [52] | Potency [53] | Potency [54] | Potency [55]
